KAT2A inh – inhibitors of human GCN5L2 histone acetyltransferase; Q92830; GCN5L2 HAT assay, ThioGlo1 CoA-SH fluorescence; Potency, µM (series often up to 58.9 µM), most hits filed as inhibitors; 0.21% of 390,000 active; AID 504327
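qHTS, 1536-well. 20nM enzyme, pH 7.5 HEPES/EDTA/Tween-20 buffer; 15 min compound preinc., RT. Start: 75uM H3(1-25), 70uM AcCoA, 50uM ThioGlo1. Read Ex340/Em540 at t=0 (autofluorescence flag) and t=20 min.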
TDP1 inh – blocks human tyrosyl-DNA phosphodiesterase 1. AID 485290. Potency, µM (series often up to 130 µM), hits mostly inhibitors. 0.28% of 350,000 active. Q9NUW8. recombinant TDP1, AlphaScreen DNA substrate cleavage; further: nearly all actives have a fitted effect of over 40% in size
Target sequence (Q9NUW8 whole entry, looked up): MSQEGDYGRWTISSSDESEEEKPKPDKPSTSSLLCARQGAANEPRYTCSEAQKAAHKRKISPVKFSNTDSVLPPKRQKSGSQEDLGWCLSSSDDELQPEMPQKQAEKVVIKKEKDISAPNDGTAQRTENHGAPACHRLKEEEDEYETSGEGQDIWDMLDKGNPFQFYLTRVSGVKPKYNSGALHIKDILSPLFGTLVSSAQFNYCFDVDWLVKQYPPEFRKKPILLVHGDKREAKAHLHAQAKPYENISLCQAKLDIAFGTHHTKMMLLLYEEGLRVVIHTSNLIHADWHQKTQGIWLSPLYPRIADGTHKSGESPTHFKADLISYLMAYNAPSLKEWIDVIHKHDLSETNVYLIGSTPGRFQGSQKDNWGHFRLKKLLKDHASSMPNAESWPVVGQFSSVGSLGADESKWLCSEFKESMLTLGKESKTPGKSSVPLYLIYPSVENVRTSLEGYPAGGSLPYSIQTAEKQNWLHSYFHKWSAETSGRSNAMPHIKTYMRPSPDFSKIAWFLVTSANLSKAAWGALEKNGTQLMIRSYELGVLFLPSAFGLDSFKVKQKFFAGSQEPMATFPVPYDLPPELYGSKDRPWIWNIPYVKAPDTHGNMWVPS
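Recombinant human Tdp1 (E. coli-expressed, 1 nM final) preincubated with compounds 15 min at room temperature, then 5'-biotin/3'-phosphotyrosine-FITC DNA substrate (15 nM final) added for 5 min. AlphaScreen beads (10 ug/ml final) added 10 min; cleavage lowers signal.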
TDP1 cell CPT – growth inhibition of DT40 Tdp1-/-;hTDP1 cells with camptothecin (screen for TDP1 inhibitors); AID 686979; 12% of 420,000 active; chicken DT40 Tdp1-/-;hTDP1 cells + 20 nM CPT, ATP luminescence, 48 h; Potency, µM (highest dose often 46.2 µM), usual class: inhibitors; further: nearly all actives have a fitted effect of over 55% in size
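Cell growth measured by CellTiter-Glo luminescence after a minimum 48 h, 37 C compound exposure with 20 nM CPT in Tdp1-knockout DT40 cells stably expressing hTDP1, seeded 400/well; qHTS titration format.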
PLK1 PBD block – blocks phosphopeptide binding to human PLK1 polo-box domain; Plk1 PBD binding of FITC phosphopeptide, fluorescence polarization; Potency, µM, usual class: inhibitors; 2.8% of 360,000 active; AID 720504; further: series mostly up to about 57 µM; nearly all actives have a fitted effect of over 65% in size
VDR inhibitor – blocks the human vitamin D receptor; VDR-SRC2-3 peptide fluorescence polarization, 2 h; 0.93% of 400,000 active; AID 504847; Potency, µM, actives largely listed as inhibitors
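Measured by FP: displacement of SRC2-3 coactivator peptide from VDR by library compounds, following a two-hour ambient incubation.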
DT40 TDP1 no CPT – qHTS for Inhibitors of human tyrosyl-DNA phosphodiesterase 1 (TDP1): qHTS in cells in absence of CPT. DT40 Tdp1-/- hTDP1 cells, no CPT, ATP luminescence, 48 h. Potency, µM (titrated, usually from 46.2 µM), hits mostly inhibitors. 15% of 420,000 active; further: nearly all actives have a fitted effect of over 55% in size
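Stably hTDP1-transfected Tdp1-null chicken DT40 cells were treated with library compounds minus camptothecin and grown for at least 48 hr at 37 °C, after which cellular ATP was quantified by luminescence.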
Numbers stand for hits; i = inactive; ? = inconclusive; nt = not tested or not shown; [ ] = another dose, or the depositor's remark. Compounds with a hit are over-represented: about 18% of the library has one in this group of screens. The call rests on the fitted dose curve; in most records, active means well fitted curve in the direction sought with a large enough effect; inconclusive means small, poorly fitted or top-dose-only effect, or another doubt; inactive means no such curve, though single readings can be large; an effect the other way counts as inactive or inconclusive.

SMILES	KAT2A inh	TDP1 inh	TDP1 cell CPT	PLK1 PBD block	VDR inhibitor	DT40 TDP1 no CPT
CN(Cc1ccccc1)C(=O)CN(c1ccccc1Cl)S(C)(=O)=O	i	nt	i	i	i	i
CCn1c2ccccc2c2cc(NC(=O)COc3cc(C)c(Cl)c(C)c3)ccc21	i	i	i	nt	i	i
O=[N+]([O-])c1ccc(Nc2cccc3c2[nH]c2c(-c4ccccc4)nccc23)c([N+](=O)[O-])c1	nt	nt	?	i	i	?
NNC(=O)CN1C(=O)Nc2ccc(Cl)cc2C1c1ccccc1 (stereo not drawn)	i	nt	i	i	i	i
COc1ccc(C(=O)NCC(c2cccnc2)N2CCc3ccccc3C2)cc1 (stereo not drawn)	i	i	12µM	nt	i	21µM
CCOC(=O)c1cc(C)n(-c2ccccc2)c1C	i	i	i	i	i	i
CNC(=S)N/N=C1\C(=O)c2cccc3cccc1c23	i	i	29µM	i	i	16µM
COc1ccc(S(=O)(=O)N2CCC(C(=O)NCc3cccnc3)CC2)cc1Cl	i	nt	i	i	i	i
CCOC(=O)C1(CCc2ccccc2)CCN(Cc2ccc(O)cc2)CC1	?	i	16µM	i	i	21µM
Cc1ccccc1-n1c(C)cc(/C=N/Nc2ccc([N+](=O)[O-])cn2)c1C	i	i	26µM	i	i	?
C#CCn1c(=O)c2c(nc(/C=C/c3cccc(OC)c3)n2C)n(CCCOP(=O)(O)O)c1=O	i	i	nt	nt	i	nt
CCOc1cc(NC(=O)C2CC2)c(OCC)cc1NC(=O)c1cccnc1	i	i	nt	nt	nt	nt
CN1CCN(C(=S)Nc2ccc(S(N)(=O)=O)cc2)CC1	i	i	i	27µM	i	i
CCCCn1c(N)c(N(CC(C)C)C(=O)c2ccc(S(=O)(=O)N3CCCCCC3)cc2)c(=O)[nH]c1=O	i	i	i	i	?	?
O=C(O)c1cc(-c2ccco2)nn1-c1ccc(Cl)cc1	20µM	14µM	?	?	?	i
O=C(c1sc2cc(F)ccc2c1Cl)N1CCN(c2cccc(Cl)c2)CC1	i	i	?	i	i	?
COc1ccc(-c2nc(CSCC(=O)N3CCN(c4cc(Cl)ccc4C)CC3)c(C)o2)cc1	i	i	13µM	nt	i	16µM
O=C(/C=C/c1ccco1)Nc1ccc(-c2nc3ccccc3[nH]2)cc1	i	?	i	i	i	?
O=C(CSc1nc(-c2cccc(F)c2)[nH]c1-c1ccccc1)Nc1ccc2c(c1)OCCO2	i	i	15µM	nt	i	12µM
COC(=O)/C=C/c1ccc2c(c1)OCO2	i	i	i	i	i	i
N#Cc1c(NC(=O)CSc2nnnn2C2CCCCC2)sc2c1CCCC2	i	i	?	i	i	16.4µM
O=C(Nc1nc2c(s1)CCCC2)c1ccc(Br)s1	i	i	16µM	i	i	29µM
CCN(CC)S(=O)(=O)c1ccc(C)c(NC(=O)CNc2cccc(S(=O)(=O)N3CCOCC3)c2)c1	i	nt	i	i	i	?
Cc1ccc(Cl)cc1N1CCN(C(=O)CCS(=O)(=O)c2ccc3c(c2)NC(=O)CO3)CC1	i	i	?	i	i	10µM
COc1ccc(OC)c(-c2cc(Cl)c3c(c2)CC(CNC(=O)c2coc4c2C(=O)CCC4)O3)c1 (stereo not drawn)	nt	nt	i[9.04 µM]	nt	nt	i
SMILES	KAT2A inh	TDP1 inh	TDP1 cell CPT	PLK1 PBD block	VDR inhibitor	DT40 TDP1 no CPT
Cc1nnc(N2CCC(C(=O)NC(C)C)CC2)c2nn(-c3ccc(Cl)cc3)c(C)c12	i	i	i	nt	i	i
COc1cc(C(c2c(C)[nH][nH]c2=O)c2c(C)[nH][nH]c2=O)cc([N+](=O)[O-])c1O	i	i	?	26.7µM	i	?
COc1ccc(N2CCN(C(=O)c3ccc(Oc4ccc(C(F)(F)F)cn4)cc3)CC2)cc1	i	i	?	i	i	23µM
CCCCN(CCCC)CCNC(=O)Cn1nc(CC)n2c(cc3sc(C)cc32)c1=O	i	i	15µM	nt	i	16µM
Cc1ccc(NC(=S)NCc2ccccc2)cc1[N+](=O)[O-]	i	i	?	i	i	?
Cc1ccc(/C=C/C(=O)c2ccc([N+](=O)[O-])o2)cc1	i	i	1.6µM	i	5.6µM	2.1µM
CC1CC(C)CN(CCOCCSc2ccccc2)C1 (stereo not drawn)	i	i	?	i	i	16µM
COc1ccccc1OCc1nc(C#N)c(N2CC(C)CC(C)C2)o1 (stereo not drawn)	i	i	29µM	i	i	?
CC(C)c1ccc(NC(=O)c2ccc(F)c(S(=O)(=O)N3CCc4ccccc43)c2)cc1	i	i	5.2µM	nt	i	7.3µM
CC1Cc2ccccc2N1C(=O)Cn1cc(C(F)(F)F)ccc1=O (stereo not drawn)	nt	nt	i	i	nt	?
O=[N+]([O-])/C(C(=C(Cl)Cl)N1CCN(Cc2ccccc2)CC1)=C1\NCCN1Cc1ccc(Cl)nc1	i	i	?	i	i	15µM
CCC/C=C/c1ccc(CN2C(CC(C)C)C(=O)N(Cc3cn(Cc4ccco4)nn3)CCS2(=O)=O)cc1 (stereo not drawn)	nt	nt	?	i	nt	?
